Experimental data from the supplement of paper PMC3334620.
Whole data set: some 33,000 sequences, median “E-score (-0.5 to 0.5)” near -0.021, cut for the highest 2% near 0.32. This excerpt belongs to a sample that is enriched for the highest values.

Biological target: T1, Zap1 (UniProt P47043)
T1 sequence: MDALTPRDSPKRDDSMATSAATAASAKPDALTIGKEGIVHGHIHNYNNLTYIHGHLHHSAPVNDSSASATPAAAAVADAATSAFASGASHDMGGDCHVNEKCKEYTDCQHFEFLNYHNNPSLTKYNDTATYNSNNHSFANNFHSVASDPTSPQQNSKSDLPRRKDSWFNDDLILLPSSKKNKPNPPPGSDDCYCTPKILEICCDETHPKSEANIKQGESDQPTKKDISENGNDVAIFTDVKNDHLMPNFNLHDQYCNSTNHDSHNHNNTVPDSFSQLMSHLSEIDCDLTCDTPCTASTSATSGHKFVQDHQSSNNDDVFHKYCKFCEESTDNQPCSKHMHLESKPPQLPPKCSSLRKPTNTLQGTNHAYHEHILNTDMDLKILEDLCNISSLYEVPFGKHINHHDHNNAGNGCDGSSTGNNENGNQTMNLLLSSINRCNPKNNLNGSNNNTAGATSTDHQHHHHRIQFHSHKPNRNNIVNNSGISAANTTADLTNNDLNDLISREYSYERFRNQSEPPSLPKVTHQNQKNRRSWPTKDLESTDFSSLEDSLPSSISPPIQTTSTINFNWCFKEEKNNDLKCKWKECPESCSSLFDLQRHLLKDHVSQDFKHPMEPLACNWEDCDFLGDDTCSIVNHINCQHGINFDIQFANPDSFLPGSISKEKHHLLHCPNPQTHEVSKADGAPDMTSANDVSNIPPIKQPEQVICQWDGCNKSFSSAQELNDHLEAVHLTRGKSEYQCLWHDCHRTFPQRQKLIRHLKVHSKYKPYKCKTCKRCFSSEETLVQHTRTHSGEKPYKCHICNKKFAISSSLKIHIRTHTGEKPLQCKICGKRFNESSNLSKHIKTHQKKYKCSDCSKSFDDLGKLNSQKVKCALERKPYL
Assay: PBM E-score (8-mer binding enrichment) (E-score (-0.5 to 0.5)); higher = stronger / more preferred TF binding
Details: protein concentration: 200 nM; construct: GST-full length
Procedure: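 Universal 'all 10-mer' protein binding microarrays (Agilent AMADID 015681) probed with GST-tagged S. cerevisiae TFs (full-length or DBD) made by in vitro transcription/translation (PURExpress), about 100-200 nM. Bound TF was detected with fluorescent anti-GST. Each ungapped 8-mer (which stands for itself and its reverse complement) is scored by the PBM enrichment score (E-score), a modified Wilcoxon-Mann-Whitney statistic from -0.5 to +0.5, computed with the Universal PBM Analysis Suite. Scale: above 0.35 generally sequence-specific binding.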

Row | Sequence | PBM E-score
1 | CTCTGCAG | -0.126
2 | ATACTCTA | -0.0192
3 | GGCAGACC | -0.192
4 | TATAACAA | 0.291
5 | CGATAACG | -0.174
6 | AATAGGGT | 0.374
7 | AGTGGAAG | -0.204
8 | ACTACCTA | 0.161
9 | GGTCACAA | 0.393
10 | AGCCTTGC | -0.257
11 | CTTGCTAC | 0.0655
12 | ATCGCTCA | -0.0114
13 | CCTCTAAG | 0.139
14 | GACCTATA | 0.295
15 | TGGTTACA | 0.395
16 | ATGAGCAT | 0.049
17 | CCCCCTAA | -0.277
18 | GACTGAAC | -0.199
19 | AAGGTAGT | 0.373
20 | AGGTAGTA | 0.337
21 | CCTCGACC | -0.056
22 | AGCAGCCT | -0.168
23 | AGGTACCG | 0.43
24 | AACCTGTA | 0.324
25 | ATCGTTCA | 0.092

Row | Sequence | PBM E-score
26 | AAGTACGC | -0.152
27 | GGGGTCAC | 0.428
28 | TAAGGTCA | 0.341
29 | CACTAGCA | -0.00655
30 | CGTTAAGA | -0.0174
31 | GCCCCTTA | -0.0926
32 | AGATAACG | 0.0406
33 | CAAGGTGA | 0.216
34 | TCCATAAA | 0.061
35 | GATGGTTA | 0.392
36 | CCAGAGTC | 0.0266
37 | CTTCAGTA | 0.0193
38 | AATCCCGA | 0.0192
39 | GTGGATGA | 0.014
40 | ACACCTAA | 0.0902
41 | CCCCTACG | -0.117
42 | ACTGCGCA | -0.0699
43 | CGAGGGGC | 0.0476
44 | ACCCTCTC | 0.121
45 | CTGTAACC | 0.463
46 | CGCCCATC | -0.171
47 | AGCGGTTA | 0.405
48 | ACCAGCAA | 0.26
49 | CAGCGCAG | -0.221
50 | ATGGTTAG | 0.316

Row | Sequence | PBM E-score
51 | AAATCCTC | -0.279
52 | TTTGAAAA | 0.273
53 | AGTCGCGA | 0.113
54 | TATCTAGA | 0.151
55 | AATGAATG | 0.0096
56 | GCCACAAA | 0.221
57 | GATAACCC | 0.47
58 | ATACCCCA | 0.383
59 | CCTCAATA | 0.0804
60 | ATCTAGGA | -0.0827
61 | AGTTAAAC | 0.0887
62 | AAGGTCCT | 0.123
63 | ACGGGTCA | 0.223
64 | GCCAGGGA | -0.174
65 | GGGGTGAA | 0.0494
66 | GACCTCTA | 0.318
67 | ATAGGTTA | 0.46
68 | CCCTTAAC | 0.0959
69 | GCCGCAAC | 0.218
70 | ATTTCTGG | 0.0521
71 | ATTATTTA | 0.234
72 | ACACCCTC | 0.312
73 | AACCACCC | 0.353
74 | GGGTTGTA | 0.35
75 | CTAGTAGC | -0.168

Row | Sequence | PBM E-score
76 | CTATGATA | 0.00378
77 | TCAGCTCA | -0.00847
78 | GCAGCCCC | -0.0536
79 | AACCCAAC | 0.282
80 | CGAGCTAA | -0.031
81 | AATAAGGA | -0.00733
82 | GCAAGATA | 0.0727
83 | CGGTGACC | 0.327
84 | ACCATCGT | -0.0674
85 | TAGCTCGA | 0.0239
86 | CAGTAGGA | -0.247
87 | AGCCCCCT | -0.406
88 | GGGTTAAC | 0.403
89 | CTGGTCAC | 0.148
90 | CCGAGACC | 0.197
91 | CAAGTGAG | -0.196
92 | AACCTACT | 0.135
93 | GAGGGTTA | 0.45
94 | TAGGTTCA | 0.175
95 | ACGGTTCT | 0.0709
96 | ATAGGGTA | 0.38
97 | CAGATGAA | -0.103
98 | AGGGTAAT | 0.38
99 | AAAAACTA | 0.175
100 | GACCCAAA | 0.299

Row | Sequence | PBM E-score
101 | ACCCCGGG | 0.34
102 | CCCTACGC | -0.17
103 | AACCTCAA | 0.263
104 | CGGCGTTA | 0.0618
105 | AGACCGGG | 0.0501
106 | ATCTGCTG | -0.184
107 | CGTACGAC | -0.126
108 | GAAGACCC | 0.236
109 | ACAAAGAA | 0.178
110 | GATCATTA | 0.0548
111 | CCAGGGTA | 0.323
112 | TCGTTACA | -0.024
113 | GCGTACCA | 0.0288
114 | CAAGGTAA | 0.191
115 | AAGTACCA | 0.211
116 | GGCCTTCA | 0.167
117 | AACCTCTC | 0.349
118 | ATCCTTCC | -0.306
119 | ATTTGCGA | 0.0692
120 | TGGGTCAA | 0.0925
121 | ACTAGCCG | -0.177
122 | GCGGTACC | 0.418
123 | ACTGGTTC | 0.0663
124 | AACCTAAA | 0.356
125 | GGAACACC | 0.105

Row | Sequence | PBM E-score
126 | CGAGGGTA | 0.371
127 | ACCTTATG | 0.314
128 | ATTCTCTC | -0.0801
129 | GGCCTCTA | 0.0229
130 | CTTGTGAC | 0.0651
131 | CTGGGTCA | 0.143
132 | GGATACCA | 0.17
133 | GACGGGTA | 0.0159
134 | ACATGCCG | -0.241
135 | AACCTTAA | 0.352
136 | GAGTAGGA | -0.289
137 | CCGCCCCG | 0.341
138 | GGCCTTAA | 0.319
139 | ATATAACG | 0.183
140 | ATACCTCC | -0.0021
141 | AACCCTAT | 0.441
142 | ACCCCACC | 0.419
143 | ATCAGTTC | -0.0391
144 | CTGGTGAA | -0.0889
145 | TCCCTTCA | -0.0499
146 | GCCCTGAA | 0.0835
147 | ACCACCGA | 0.172
148 | CAGGTTAA | 0.325
149 | AACTAAAC | 0.181
150 | ATACACGC | -0.091

Row | Sequence | PBM E-score
151 | AACAACCG | 0.1
152 | AAGTTACA | 0.169
153 | AAGCCTGT | -0.128
154 | ATACGGCA | 0.0784
155 | GCATAGAC | -0.117
156 | AGCTCTCG | -0.212
157 | ACAAAGGG | 0.0567
158 | TAAGGGCA | -0.0345
159 | AGGGTAGC | 0.313
160 | GAAACCCA | 0.246
161 | ACATTCTC | -0.0126
162 | ACCTCGTA | 0.189
163 | ACTACCCT | 0.445
164 | CTTAGAGA | -0.0526
165 | GCAGGTCA | 0.194
166 | CTACGTAG | -0.0165
167 | CAGCAGAA | -0.0338
168 | AAAGGGCA | -0.0435
169 | CATAGAGC | -0.238
170 | GTGTTGAA | -0.0764
171 | GTACCTTA | 0.265
172 | AAAGTGGA | -0.0378
